# According to PubChem BioAssay:
# Values joined by “and” are separate entries in the source; they are usually repeats but may differ in a detail not shown here. Equal entries are not always repeated. Active and inactive are the calls of the source. Unless noted, the rule behind the calls is not given here.
# Assays:
# [1] = P. berghei load reduction in hepatocytes – cell-based, HepG2, luciferase luminescence, HepG2 viability, primary screen (AID 624349; in the data active = parasite load remaining mostly below about 12%, no sharp cut-off; inactive = mostly above about 10%;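 note: 100% = mean of DMSO negative control wells on the same plate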); conditions: P. berghei liver stage in HepG2, luciferase luminescence, concentration not given here; parasite load remaining: stronger effect = lower value; viability: measured here: HepG2 viability without parasites
# [2] = Wnt pathway potentiators raising nuclear beta-catenin – imaging, WNT3A-conditioned medium, mouse C2C12, NPC library, primary screen (AID 1117326; in the data active = nuclear beta-catenin stimulation mostly above about 4.2%, no sharp cut-off; inactive = mostly below about 10%); conditions: stronger effect = higher value
# [3] = compounds altering viability of human ES cells (AID 493140); conditions: human embryonic stem cell survival screen; stronger effect = higher value;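 note: cells exposed to compounds for four days before counting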
# [4] = signal quenchers or enhancers, Cy5 substrate/SSB – biochemical, NIH Clinical Collection, E. coli SSB, artefact control for HCV NS3 helicase inhibitor project (AID 743268); conditions: Cy5-oligo bound E. coli SSB, fluorescence interference
# [5] = tested on: Hepatitis C virus NS3 helicase; assay: blockers of NS3h binding to DNA – biochemical, fluorescence polarization, NIH Clinical Collection, primary screen (AID 743270); conditions: NS3 helicase binding to Cy5-dT15 DNA, stronger effect = higher value, concentration not given here
# [6] = target: Single-stranded DNA-binding protein (Escherichia coli (strain K12)) (UniProt P0AGE0); assay: SSB-ssDNA binding inhibitors – biochemical, fluorescence polarization, NIH Clinical Collection, counter-screen for HCV NS3 helicase inhibitor project (AID 743271; in the data active = inhibition above about 28%); conditions: E. coli SSB-DNA binding, stronger effect = higher value, concentration not given here
# [7] = compounds distorting NS3 helicase fluorescence signal – biochemical, NIH Clinical Collection, artefact control for HCV NS3 helicase inhibitor project (AID 743272); conditions: fluorescence interference counterscreen, HCV NS3 helicase assay; stronger effect = lower value;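 note: HCV NS3 helicase with a Cy5 labelled single stranded DNA probe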
# [8] = tested on: Neuropilin-2 / VEGF-C interaction (human); assay: small molecules blocking Neuropilin-2/VEGF-C interaction – biochemical, microplate binding format, z-score (AID 743281); conditions: microplate NRP2/VEGF-C binding assay; stronger effect = lower value
structure (smiles),measurement,setting,value
CN(C)c1ccc2nc3ccc(=[N+](C)C)cc-3sc2c1,parasite load remaining,[1],0.205% (inactive)
same,viability,[1],47.9%
same,nuclear beta-catenin stimulation,[2]; at 10 µM,3.1% (inactive)
same,nuclear beta-catenin stimulation,"[2]; stimulation, at 2 µM",2.2%
C[C@@H]1CN(c2c(F)c(N)c3c(=O)c(C(=O)O)cn(C4CC4)c3c2F)C[C@H](C)N1,parasite load remaining,[1],16.6% (inactive)
same,viability,[1],70%
same,nuclear beta-catenin stimulation,[2]; at 10 µM,-1.1% (inactive)
same,nuclear beta-catenin stimulation,"[2]; stimulation, at 2 µM",-1.1%
COc1cc2c3cc1Oc1cc(ccc1O)C[C@@H]1c4c(cc(OC)c(O)c4Oc4ccc(cc4)C[C@@H]3N(C)CC2)CC[N+]1(C)C,parasite load remaining,[1],55.9% (inactive) and 65.3% (inactive)
same,viability,[1],118% and 192%
same,nuclear beta-catenin stimulation,[2]; at 10 µM,3.1% (inactive)
same,nuclear beta-catenin stimulation,"[2]; stimulation, at 2 µM",-0.1%
CCCCCCCCCCCCCCCCOP(=O)([O-])OCC[N+](C)(C)C,parasite load remaining,[1],146% (inactive) and 43% (inactive)
same,viability,[1],78.6% and 106%
same,nuclear beta-catenin stimulation,[2]; at 10 µM,-0.6% (inactive)
same,nuclear beta-catenin stimulation,"[2]; stimulation, at 2 µM",1.9%
O=C(O)c1cn(-c2ccc(F)cc2)c2cc(N3CCNCC3)c(F)cc2c1=O,parasite load remaining,[1],63.8% (inactive) and 65.5% (inactive) and 24.1% (inactive)
same,viability,[1],92.7% and 132% and 71%
same,nuclear beta-catenin stimulation,[2]; at 10 µM,0.8% (inactive)
same,nuclear beta-catenin stimulation,"[2]; stimulation, at 2 µM",2.8%
O=P(O)(O)C(O)(Cc1cccnc1)P(=O)(O)O,parasite load remaining,[1],12.3% (inactive) and 1.41% (inactive)
same,viability,[1],96.3% and 95%
same,nuclear beta-catenin stimulation,[2]; at 10 µM,-1.2% (inactive)
same,nuclear beta-catenin stimulation,"[2]; stimulation, at 2 µM",-0.8%
C/C=C/c1ccc(OC)cc1,parasite load remaining,[1],163% (inactive) and 38.2% (inactive) and 65% (inactive)
same,viability,[1],88.5% and 100% and 126%
same,nuclear beta-catenin stimulation,[2]; at 10 µM,-1.7% (inactive)
same,nuclear beta-catenin stimulation,"[2]; stimulation, at 2 µM",2.3%
COc1cc([C@H]2Oc3cc([C@H]4Oc5cc(O)cc(O)c5C(=O)[C@@H]4O)ccc3O[C@@H]2CO)ccc1O,parasite load remaining,[1],75.8% (inactive)
same,viability,[1],93%
same,nuclear beta-catenin stimulation,[2]; at 10 µM,3.7% (inactive)
same,nuclear beta-catenin stimulation,"[2]; stimulation, at 2 µM",0.8%
O=c1[nH]c(=O)n([C@H]2C[C@H](O)[C@@H](CO)O2)cc1F,parasite load remaining,[1],13.4% (inactive)
same,viability,[1],75%
same,nuclear beta-catenin stimulation,[2]; at 10 µM,21% (inactive)
same,nuclear beta-catenin stimulation,"[2]; stimulation, at 2 µM",21.6%
COc1ccc2nc(S(=O)Cc3ncc(C)c(OC)c3C)[nH]c2c1 (centres undefined),survival,[3],10.2 (inactive)
same,fluorescence ratio,[4],1.02 (inactive)
same,inhibition,[5],-1.97% (inactive)
same,inhibition,[6],-3.54% (inactive)
same,fluorescence ratio,[7],0.98 (inactive)
same,z-score,[8],-0.241 (inactive)
same,nuclear beta-catenin stimulation,[2]; at 10 µM,8.5% (inactive)
same,nuclear beta-catenin stimulation,"[2]; stimulation, at 2 µM",4.5%
Cc1nccn1CC1CCc2c(c3ccccc3n2C)C1=O (centres undefined),survival,[3],36.2 (inactive)
same,fluorescence ratio,[4],0.99 (inactive) and 1.12 (inactive)
same,inhibition,[5],0.4% (inactive) and -4.09% (inactive)
same,inhibition,[6],3.75% (inactive) and 1.05% (inactive)
same,fluorescence ratio,[7],0.97 (inactive) and 1.02 (inactive)
same,z-score,[8],-0.188 (inactive)
same,nuclear beta-catenin stimulation,[2]; at 10 µM,-0.2% (inactive)
same,nuclear beta-catenin stimulation,"[2]; stimulation, at 2 µM",1.9%
COc1cccc2c1C(=O)c1c(O)c3c(c(O)c1C2=O)C[C@@](O)(C(=O)CO)C[C@@H]3O[C@H]1C[C@H](N)[C@H](O)[C@H](C)O1,survival,[3],0.167 (inactive)
same,fluorescence ratio,[4],0.07 (active)
same,inhibition,[5],7.52% (inactive)
same,inhibition,[6],90% (active)
same,fluorescence ratio,[7],0.4 (active)
same,z-score,[8],0.436 (inactive)
same,nuclear beta-catenin stimulation,[2]; at 10 µM,28.9% (inactive)
same,nuclear beta-catenin stimulation,"[2]; stimulation, at 2 µM",27.7%
COc1ccc(CC2c3cc(OC)c(OC)cc3CC[N+]2(C)CCC(=O)OCCCCCOC(=O)CC[N+]2(C)CCc3cc(OC)c(OC)cc3C2Cc2ccc(OC)c(OC)c2)cc1OC (centres undefined),survival,[3],12.4 (inactive)
same,fluorescence ratio,[4],1.03 (inactive)
same,inhibition,[5],-1.09% (inactive)
same,inhibition,[6],1.97% (inactive)
same,fluorescence ratio,[7],1.02 (inactive)
same,outcome,[8],inactive
same,nuclear beta-catenin stimulation,[2]; at 10 µM,21.5% (inactive)
same,nuclear beta-catenin stimulation,"[2]; stimulation, at 2 µM",0.3%
O=C(O)CCNC(=O)c1ccccc1,parasite load remaining,[1],140% (inactive)
same,viability,[1],88.4%
same,nuclear beta-catenin stimulation,[2]; at 10 µM,3.5% (inactive)
same,nuclear beta-catenin stimulation,"[2]; stimulation, at 2 µM",0.2%
C[C@]12CCC(=O)C=C1C=C[C@@H]1[C@@H]2CC[C@@]2(C)[C@H]1CC[C@@]21CCC(=O)O1,parasite load remaining,[1],17.5% (inactive)
same,viability,[1],73%
same,nuclear beta-catenin stimulation,[2]; at 10 µM,2.7% (inactive)
same,nuclear beta-catenin stimulation,"[2]; stimulation, at 2 µM",1.9%
CN1CCCCC1CCN1c2ccccc2Sc2ccc(S(C)=O)cc21 (centres undefined),survival,[3],3.42 (inactive)
same,fluorescence ratio,[4],0.96 (inactive)
same,inhibition,[5],-2.77% (inactive)
same,inhibition,[6],-3.18% (inactive)
same,fluorescence ratio,[7],0.95 (inactive)
same,z-score,[8],0.284 (inactive)
same,nuclear beta-catenin stimulation,[2]; at 10 µM,2.6% (inactive)
same,nuclear beta-catenin stimulation,"[2]; stimulation, at 2 µM",3.5%
